High-throughput results as filed in PubChem BioAssay.
KDM5B inh: inhibitors of human KDM5B histone demethylase. KDM5B demethylase, FDH-coupled NADH fluorescence (FDH is formaldehyde dehydrogenase). AID 1347165. Potency, µM (doses to about 57.7 µM), hits mostly inhibitors. Q9UGL1. 220,000 tested, 2.6% active; active = well fitted inhibition curve with a large enough effect; inconclusive = small, poorly fitted or top-dose-only effect; inactive = no such curve, though single readings can be large or run the other way; note: potency is the fitted concentration of half-maximal effect; 0% is about no effect; nearly all actives have a fitted effect of over 70% in size
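KDM5BΔAP (200 nM final) in 50 mM HEPES pH 7.5, 0.01% Tween-20 was preincubated 10 min at RT with compound over a concentration range. Substrate mix (H3K4me3 12.5 µM, α-KG 25 µM, Fe²⁺, ascorbate, NAD⁺, FDH) was added, and NADH fluorescence change over 30 min gave dose-response curves.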
IP6K1 inhibitor: IP6K1 kinase inhibition; IP6K1 kinase, ADP-Glo luminescence, 2 h; hits give low values; activity change, % (series mostly up to about 58 µM); 140,000 tested, 0.81% active; Q92551; in the data active = activity change below about -25%; note: % is set by controls: 0 for no effect and ±100 for the full control effect
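ADP-Glo luminescence measures ADP made by human IP6K1 during a 2 h RT reaction with ATP/IP6 (mix at 1.3 mM/130 uM); top library doses 57.5 and 19.1 uM final.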
Numbers without * were called inactive. This is a sample that favours compounds with a hit; in the whole collection about 2.8% have one here.

`O=C(C1COc2ccccc2O1)N1CCc2nc3cc(-c4ccccc4)[nH]n3c(=O)c2C1` (stereo not drawn) gave KDM5B inh inconclusive and IP6K1 inhibitor 14.
Screening O=C(CCc1cc2ccccc2o1)NC12CC3CC(CC(C3)C1)C2 returned KDM5B inh inactive.
Screening O=C(Nc1ccc2nc(N3CCN(C4CCCCC4)CC3)cc(C(=O)O)c2c1)c1ccc(Cl)cc1 returned KDM5B inh inactive.
`COc1cccc(CN2CCC3(CC2)NCCc2c3[nH]c3ccccc23)c1` gave KDM5B inh inactive and IP6K1 inhibitor -2.
For CC(=O)N1CCN(C(=O)CCc2ccnc(N3CCOCC3)c2)CC1 the results were KDM5B inh 28µM* and IP6K1 inhibitor -8.
For CCCc1noc(-c2cccn3c(CNC(=O)c4ccccc4OCC)nnc23)n1 the results were KDM5B inh inactive and IP6K1 inhibitor 11.
`CCC(C)[C@@H](NC(=O)Nc1ccc(OC)c(Cl)c1)C(=O)OC` (stereo partly drawn) gave KDM5B inh inactive.
Screening CCCc1noc(-c2cccn3c(CNC(=O)c4ccc(C)cc4C)nnc23)n1 returned KDM5B inh inconclusive and IP6K1 inhibitor 11.
For CCCCCNC(=O)Cc1csc2nc(C)c(-c3cc(C)n(-c4ccccc4F)n3)c(=O)n12 the results were KDM5B inh inconclusive and IP6K1 inhibitor 15.
`CC(C)NC(=O)c1ccc(-c2nnc3ccc(NC(=O)C4CCC4)cn23)cc1` gave KDM5B inh 25µM* and IP6K1 inhibitor -5.
`COc1ccc(Nc2nccc3c(=O)cc(N4CCOCC4)oc23)cn1` gave KDM5B inh 32µM* and IP6K1 inhibitor -4.
CN(C(=O)c1ccc2ncsc2c1)C1CCCCC1 was read as KDM5B inh inactive.
`COc1cccc(CC(=O)N2C[C@@H](F)C[C@H]2C(=O)N2CCOCC2)c1` gave KDM5B inh inactive and IP6K1 inhibitor 0.
For CNC(=O)[C@@H]1CN(S(=O)(=O)c2cccc(Cl)c2)C[C@H]1C1CCN(C)CC1 the results were KDM5B inh inactive and IP6K1 inhibitor 1.
Screening CCCCCNC(=O)Cc1csc2nc(C)c(-c3cc(C)n(-c4ccccc4CC)n3)c(=O)n12 returned KDM5B inh inconclusive and IP6K1 inhibitor 12.
`O=C(N[C@@H]1CCOC[C@H]1OCCO)C1CCN(Cc2ccco2)CC1` gave KDM5B inh inactive and IP6K1 inhibitor 6.
Screening CC(=O)NC1(C)CCN(Cc2cccc(-c3ccc(N4CCOCC4)cc3)c2)C1 (stereo not drawn) returned KDM5B inh 32µM* and IP6K1 inhibitor 0.
`COc1cc(CCNC(=O)Cn2c(=O)c(=O)n(C)c3ccccc32)cc(OC)c1OC` gave KDM5B inh inactive.
For COc1cc(C)c(C)cc1S(=O)(=O)N1CC(C)(C)[C@@](C)(O)C1 the results were KDM5B inh inactive and IP6K1 inhibitor 9.
For COc1ccc(F)c(CN2CCCC3(CCN(c4cc(C)nc(N)n4)C3)C2)c1 (stereo not drawn) the results were KDM5B inh inconclusive and IP6K1 inhibitor -4.
Screening CN1c2cccnc2CN(Cc2ccccc2Cl)CC[C@H]1CO returned KDM5B inh inactive and IP6K1 inhibitor -10.
Cc1sc(N)c(C#N)c1-c1ccc(Cl)cc1Cl was read as KDM5B inh inactive.
Cc1noc(C)c1-c1cc(-c2ccccc2F)cn2cncc12 was read as KDM5B inh 35µM* and IP6K1 inhibitor -8.
Screening CCOC(=O)Cn1c(C2CC(=O)N(Cc3ccccc3)C2)nc2ccccc21 (stereo not drawn) returned KDM5B inh inactive.
Screening Cc1ccc2c(c1)C(C[C@H]1CN(C(=O)C3CCCC3)CC[C@H]1CC(=O)O)=NCC2 returned KDM5B inh inconclusive and IP6K1 inhibitor -1.
CCN(CC)C1CCOC2(CCN(C(=O)CCn3nc(C)cc3C)CC2)C1 (stereo not drawn) was read as KDM5B inh inactive and IP6K1 inhibitor -12.
For O=C(CCS(=O)(=O)c1ccc2c(c1)NC(=O)CS2)NCc1ccccc1 the results were KDM5B inh inactive.
Screening O=C(CCc1ccccc1)N1CCc2nc3cc(-c4ccccc4)[nH]n3c(=O)c2C1 returned KDM5B inh inconclusive and IP6K1 inhibitor 14.
O=C(c1cccc2[nH]ccc12)N1CCC(c2noc(C3CC3)n2)C1 (stereo not drawn) was read as KDM5B inh 22µM* and IP6K1 inhibitor 5.
Screening O=C(N/N=C/c1ccc([N+](=O)[O-])o1)C(O)c1ccccc1 (stereo not drawn) returned KDM5B inh inactive.
Screening CC1(C)[C@H]2CC[C@@H](CNC(=O)c3cccc4[nH]ccc34)[C@@H]1C2 returned KDM5B inh 32µM* and IP6K1 inhibitor 9.
`O=C(NCCc1cccc(F)c1)C1CC=CCC1` (stereo not drawn) gave KDM5B inh inactive.
Cc1ccc(C)c(NC(=O)Cn2ccn3nc(-c4ccc(F)cc4)c(CO)c3c2=O)c1 was read as KDM5B inh 18µM* and IP6K1 inhibitor 0.
For C=CCNC(=O)c1ccc2cncn2c1 the results were KDM5B inh 32µM* and IP6K1 inhibitor 10.
CCc1noc(-c2ccn3c(CNC(=O)CCc4cccc(OC)c4)nnc3c2)n1 was read as KDM5B inh 28µM* and IP6K1 inhibitor 7.
Screening O=C(c1ccc(-c2ncc3cnc(-c4cccc(F)c4)cn23)cc1)N1CCc2cccnc21 returned KDM5B inh inconclusive and IP6K1 inhibitor -17.
Screening CS(=O)(=O)c1ccc(-c2nc(C(=O)NCc3cccnc3)n3ccncc23)cc1 returned KDM5B inh 10µM* and IP6K1 inhibitor 19.
`O=C(Nc1ccc(Cl)cc1)c1ccc(Cn2ccn3nc4c(c3c2=O)CCCC4)cc1` gave KDM5B inh inactive and IP6K1 inhibitor 18.
Screening COc1ccc2c(c1)CCN=C2C[C@H]1CN(C(=O)C(C)(C)C)CC[C@H]1CC(=O)O returned KDM5B inh inactive and IP6K1 inhibitor 4.
`Cc1ccc(-c2[nH]c3ccccc3c2C=O)c(C)c1` gave KDM5B inh inactive.
For Cc1nn(-c2ccccc2)c2c1C(C(C)C)N(C1CN(C(=O)NC3CCCC3)C1)C2=O (stereo not drawn) the results were IP6K1 inhibitor 22.
COCCNc1ncccc1-c1noc([C@@H]2CCCN2Cc2ccncc2)n1 was read as KDM5B inh 28µM* and IP6K1 inhibitor 15.
`CC(=O)Nc1ccc(/C=C/C(=O)C23CC4CC(CC(C4)C2)C3)cc1` gave KDM5B inh inactive.
For O=C(Nc1ccccc1)c1ccc(Cn2ccn3nc4c(c3c2=O)CCCC4)cc1 the results were KDM5B inh 22µM* and IP6K1 inhibitor -5.
For NC(=O)C1CCCN(Cc2ccc(-c3cnc4c(OCc5ccccc5)nccn34)cc2)C1 (stereo not drawn) the results were KDM5B inh 28µM* and IP6K1 inhibitor 0.
COc1cccc(CN2CCNc3cnc(Nc4ccccc4)cc3C2)c1 was read as KDM5B inh 35µM* and IP6K1 inhibitor -6.
For Cc1cccc(C(=O)NC(c2ccc3c(c2)OCCCO3)C(C)C)n1 (stereo not drawn) the results were KDM5B inh inactive.
For CN(CC(=O)NCc1ccco1)C(=O)c1ccc(S(=O)(=O)Nc2ccccc2)cc1 the results were KDM5B inh inactive.
